The text below walks through data of PubChem BioAssay (Tox21).

A number with no mark means an inactive call. Records with an inconclusive call do not appear. Active and inactive are the calls of the source. Unless noted, the call rests on the fitted dose curve.

A short description of assay [1]: Nuclear factor erythroid 2-related factor 2/antioxidant responsive element (Nrf2/ARE) small molecule agonists: qHTS cell viability counter screen in human keratinocytes (AID 1919968; active means well fitted curve in the direction sought with a large enough effect in the repeat runs; an effect the other way counts as inactive or inconclusive; further: nearly all actives have a fitted effect of over 55% in size). Summed up: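 Seed 1,500 KeratinoSens cells per well, then incubate 5 h at 37 C/5% CO2. Add compounds in DMSO and incubate 23 h. Add CellTiter-Fluor, wait 1 h and read fluorescence.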
For orientation: In qHTS, concentration-response curves come from the screen itself.

A short description of assay [2]: Nuclear factor erythroid 2-related factor 2/antioxidant responsive element (Nrf2/ARE) small molecule agonists: luciferase reporter gene qHTS assay in human keratinocytes (AID 1919969). Further: nearly all actives have a fitted effect of over 35% in size.
The target in assay [3] is Gonadotropin-releasing hormone receptor (Homo sapiens) (UniProt P30968). Put plainly: Human gonadotropin-releasing hormone receptor (GnRHR) small molecule agonists, calcium flux assay in GnRHR-HEK293 cells (AID 1920063). Further: nearly all actives have a fitted effect of over 35% in size. The method, boiled down: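 Cells: HEK293 stably expressing human GnRHR. Steps: overnight (18 h) culture, 1 h calcium dye loading at 37 C, compound addition, kinetic fluorescence read at 480/540 nm. Each compound tested at 15 concentrations in triplicate.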
Gonadotropin-releasing hormone receptor (Homo sapiens), sequence (P30968 whole entry, looked up): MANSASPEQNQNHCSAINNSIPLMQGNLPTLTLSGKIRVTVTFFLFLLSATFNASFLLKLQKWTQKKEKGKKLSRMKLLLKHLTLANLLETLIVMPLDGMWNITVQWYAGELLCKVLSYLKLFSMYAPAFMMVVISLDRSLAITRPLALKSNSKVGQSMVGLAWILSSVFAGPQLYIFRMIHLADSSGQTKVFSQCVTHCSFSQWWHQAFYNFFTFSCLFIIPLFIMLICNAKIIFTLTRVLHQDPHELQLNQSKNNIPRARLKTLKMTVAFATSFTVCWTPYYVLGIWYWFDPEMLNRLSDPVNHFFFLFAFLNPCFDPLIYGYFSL
On the technique in general: Calcium assays in cells follow changes in intracellular calcium, usually with a dye or a luminescent sensor.

Assay [4] has as its target KiSS-1 receptor (Homo sapiens) (UniProt Q969F8). The assay can be described thus: Human kisspeptin (KISS1R) small molecule agonists, calcium flux assay in KISS1R-HEK293 cells (AID 1920064; active means well fitted curve in the direction sought with a large enough effect in the repeat runs; an effect the other way counts as inactive or inconclusive). The method, boiled down:
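Cells plated and incubated 18 h; dye added, 1 h at 37 C; compounds in DMSO pinned in; signal read at 480/540 nm every second for 3 min. Each compound tested at 15 concentrations in triplicate.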

A short description of assay [5]: G protein-coupled receptor (GPCR) small molecule agonists, calcium flux assay: HEK293 wild type cell line counter screen (AID 1920065). Summed up: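 Counter-screen of the Tox21 10K library for non-specific calcium release: dye-loaded cells received compounds in DMSO and were monitored by kinetic fluorescence (480/540 nm, 3 min). Fifteen concentrations, run in triplicate.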

The nature of assay [6]: p53 small molecule agonists, cell-based qHTS assay with human liver microsomes (AID 1963577).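 Further: p53 response element beta-lactamase reporter cells with liver microsomes plus NADPH.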 Summed up:
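In this qHTS, p53 response-element beta-lactamase cells receive test compound together with a microsome/NADPH activating system (0.5 mg/mL final each) and are incubated 16 h at 37 C before LiveBLAzer fluorescence detection.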

Assay [7] is described as follows: p53 small molecule agonists, cell-based qHTS assay with rat liver microsomes (AID 1963578). The method, boiled down:
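Agonist mode in p53RE-bla reporter cells, with compounds co-incubated 16 h at 37 C alongside 0.5 mg/mL rat liver microsomes and 0.5 mg/mL NADPH (final), followed by a 2 h LiveBLAzer detection step.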

Assay [8] is described as follows: p53 small molecule agonists, cell-based qHTS assay with human liver microsomes: qHTS cell viability counter screen (AID 1963579). Further: nearly all actives have a fitted effect of over 45% in size. Summed up:
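Metabolically activated exposure: compounds, human liver microsomes and NADPH (0.5 mg/mL final apiece) were added to p53RE-bla cells seeded 5 h earlier, left 16 h at 37 C, and then assessed for viability by CellTiter-Glo luminescence.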

Assay [9] can be described thus: p53 small molecule agonists, cell-based qHTS assay with rat liver microsomes: qHTS cell viability counter screen (AID 1963580). Further: nearly all actives have a fitted effect of over 45% in size. The method, boiled down:
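In HCT-116 cells carrying a p53 response element-bla reporter, compounds were metabolically activated in situ by rat liver microsomes with NADPH over 16 h. Cell ATP content then served as the cytotoxicity measure.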

Assay [10] can be described thus: p53 small molecule agonists, cell-based qHTS assay: qHTS cell viability counter screen (AID 1963581). Further: nearly all actives have a fitted effect of over 45% in size. Summed up:
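Cells: HCT-116 with p53 response element-driven beta-lactamase. Treatment: 16 h, 37 C, compounds in DMSO. Read: CellTiter-Glo luminescence after 30 min RT.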

A short description of assay [11]: p53 small molecule agonists, cell-based qHTS assay (AID 1963582; active means well fitted activation curve with a large enough effect in the signal ratio in the repeat runs, not every such curve was filed as active; the % refers to the signal ratio). The method, boiled down: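 Quantitative HTS in p53RE-bla cells: after a 5 h settling period, compounds delivered in DMSO were left on cells for 16 h at 37 C, and reporter induction was measured as fluorescence following 2 h substrate loading.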
Assay [12] deals with 5-hydroxytryptamine receptor 2A (Homo sapiens) (UniProt P28223). Put plainly: 5-hydroxytryptamine receptor 2A (HTR2A) small molecule agonists, cell-based qHTS assay (AID 1963587). Further: nearly all actives have a fitted effect of over 30% in size. Further: potency means the concentration at half of the fitted maximal effect. Summed up: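 HTR2A-CHO cells, plated 18 h at 37 C/5% CO2, dye-loaded 1 h at 37 C; compounds in DMSO added by pin tool (agonist mode). Intracellular calcium flux read as kinetic fluorescence on FDSS over 2 min at 1 s intervals.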
5-hydroxytryptamine receptor 2A (Homo sapiens), sequence (P28223 whole entry, looked up): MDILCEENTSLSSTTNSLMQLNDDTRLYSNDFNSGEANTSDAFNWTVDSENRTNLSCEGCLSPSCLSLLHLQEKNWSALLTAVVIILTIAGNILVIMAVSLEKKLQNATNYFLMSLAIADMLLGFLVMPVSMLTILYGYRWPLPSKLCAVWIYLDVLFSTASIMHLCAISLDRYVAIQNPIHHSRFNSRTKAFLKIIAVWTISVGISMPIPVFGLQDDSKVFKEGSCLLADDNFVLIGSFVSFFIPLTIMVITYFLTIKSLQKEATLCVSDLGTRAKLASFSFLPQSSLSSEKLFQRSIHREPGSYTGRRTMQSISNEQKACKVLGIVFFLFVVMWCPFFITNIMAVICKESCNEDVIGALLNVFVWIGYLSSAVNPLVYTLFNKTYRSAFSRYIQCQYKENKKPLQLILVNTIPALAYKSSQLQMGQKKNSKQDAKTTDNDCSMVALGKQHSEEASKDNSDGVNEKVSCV

Assay [13] concerns the target Muscarinic acetylcholine receptor M1 (Homo sapiens) (UniProt P11229). The assay can be described thus: Cholinergic receptor muscarinic 1 (CHRM1) small molecule antagonists, cell-based qHTS assay (AID 1963588). Further: nearly all actives have a fitted effect of over 40% in size. The method, boiled down:
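CHRM1-CHO calcium-flux assay, antagonist mode. Cells were seeded 18 h, dye-loaded 1 h at 37 C and given compound for 5 min at RT, then acetylcholine was added at 50nM. FDSS fluorescence was read 3 min; 15 concentrations, three runs.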

Assay [14] has the same target. The assay can be described thus: Cholinergic receptor muscarinic 1 (CHRM1) small molecule agonists, cell-based qHTS assay (AID 1963589). Further: nearly all actives have a fitted effect of over 35% in size. Summed up: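 Agonist-mode qHTS in CHO cells stably carrying human muscarinic M1. Intracellular calcium is tracked by fluorescence every second after compound transfer; each compound runs at 15 concentrations in three independent runs.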

Assay [15] can be described thus: cAMP Responsive Elements (CRE) small molecule agonists, cell-based qHTS assay (AID 1963590). Summed up: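 Agonist mode qHTS in CRE-bla HEK 293T cells: compounds dosed from DMSO for 3 h at 37 C/5% CO2, followed by LiveBLAzer B/G FRET substrate for 2 h at room temperature.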
Assay [16] can be described thus: cAMP Responsive Elements (CRE) small molecule antagonists, cell-based qHTS assay (AID 1963591; active means well fitted inhibition curve with a large enough effect in the signal ratio in the repeat runs, not every such curve was filed as active; the % refers to the signal ratio). Summed up: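 Antagonist mode: test compounds are co-incubated with the adenylyl cyclase activator NKH477 (0.25 uM final) on CRE-bla HEK293T cells for 3 h at 37 °C, followed by LiveBLAzer substrate loading.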
For assay [17], the target named is Beta-2 adrenergic receptor (Homo sapiens) (UniProt P07550). The assay can be described thus: Adrenergic beta2 receptor (ADRB2) small molecule antagonists, cell-based qHTS assay (AID 1963592). Further: series mostly up to about 92 µM; nearly all actives have a fitted effect of over 50% in size. The method, boiled down:
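Cells (CHO, stable ADRB2 overexpression) incubated 18-20hr at 37C; compounds added from DMSO; agonist mix (1nM isoproterenol, 100uM IBMX, 25uM Ro-20-1724) added; 0.5hr RT; d2-cAMP and anti-cAMP-cryptate added; 1hr RT; 665/615 nm read.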

The target of assay [18] is D(2) dopamine receptor (Homo sapiens) (UniProt P14416). The assay can be described thus: Dopamine D2 receptor (DRD2) small molecule agonists, cell-based qHTS assay (AID 1963594). Further: nearly all actives have a fitted effect of over 35% in size. Further: potency means the concentration at half of the fitted maximal effect. Summed up: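 HEK293 cells stably expressing DRD2 were cultured 24 h at 37 C, then given Ro20-1724 (0.1 mM final) and compounds for 10 min at room temperature. NKH477 (200nM) was then added for 30 min. cAMP was read by HTRF.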
D(2) dopamine receptor (Homo sapiens), sequence (P14416 whole entry, looked up): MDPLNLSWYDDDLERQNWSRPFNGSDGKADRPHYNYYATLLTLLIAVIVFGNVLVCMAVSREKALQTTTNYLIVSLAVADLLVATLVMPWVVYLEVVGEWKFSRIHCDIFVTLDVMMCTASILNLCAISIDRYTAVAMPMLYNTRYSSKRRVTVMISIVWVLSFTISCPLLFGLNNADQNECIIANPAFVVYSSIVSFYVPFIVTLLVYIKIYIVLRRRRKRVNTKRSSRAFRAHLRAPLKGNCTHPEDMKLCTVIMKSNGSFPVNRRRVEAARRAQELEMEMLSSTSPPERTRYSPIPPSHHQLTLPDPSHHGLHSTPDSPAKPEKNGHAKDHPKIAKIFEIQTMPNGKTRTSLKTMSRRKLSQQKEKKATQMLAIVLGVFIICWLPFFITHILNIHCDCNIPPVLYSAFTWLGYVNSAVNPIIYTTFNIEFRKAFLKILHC

Assay [19] addresses Beta-2 adrenergic receptor (Homo sapiens) (UniProt P07550). Put plainly: Adrenergic beta2 receptor (ADRB2) small molecule agonists, cell-based qHTS assay (AID 1963593).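 Further: CHO cells stably overexpressing human ADRB2.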 The method, boiled down: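 CHO cells stably over-expressing ADRB2 were plated overnight at 37C, then dosed with compounds plus a stimulation mix containing 100uM IBMX and 25uM Ro-20-1724 for 0.5hr at room temperature. cAMP was measured by HTRF competition, 1hr.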

Assay [20] concerns the target D(2) dopamine receptor (Homo sapiens) (UniProt P14416). Put plainly: Dopamine D2 receptor (DRD2) small molecule antagonists, cell-based qHTS assay (AID 1963595; active means well fitted inhibition curve with a large enough effect in the signal ratio in the repeat runs, with a control signal flat; the % refers to the signal ratio; further: potency means the concentration at half of the fitted maximal effect). Summed up:
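Cells were plated and grown for 24 h at 37 °C. Ro20-1724 (0.1 mM final) went in first, then compound for 10 min. NKH477 (200 nM) with quinpirole (12 nM) followed for 30 min at RT, then HTRF detection reagents for 1 h.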

Beta-2 adrenergic receptor (Homo sapiens), sequence (P07550 whole entry, looked up): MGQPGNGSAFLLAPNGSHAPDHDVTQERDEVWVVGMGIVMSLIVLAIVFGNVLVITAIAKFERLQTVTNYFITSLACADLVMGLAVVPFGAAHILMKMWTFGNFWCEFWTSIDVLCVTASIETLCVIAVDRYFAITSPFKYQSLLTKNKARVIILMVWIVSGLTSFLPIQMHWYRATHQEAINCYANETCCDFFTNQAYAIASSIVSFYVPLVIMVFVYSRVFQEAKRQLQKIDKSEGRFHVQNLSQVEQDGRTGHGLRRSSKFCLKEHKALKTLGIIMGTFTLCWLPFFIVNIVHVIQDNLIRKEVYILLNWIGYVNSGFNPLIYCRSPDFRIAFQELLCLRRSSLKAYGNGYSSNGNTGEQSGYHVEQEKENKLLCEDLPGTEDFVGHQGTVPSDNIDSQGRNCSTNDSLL
Muscarinic acetylcholine receptor M1 (Homo sapiens), sequence (P11229 whole entry, looked up): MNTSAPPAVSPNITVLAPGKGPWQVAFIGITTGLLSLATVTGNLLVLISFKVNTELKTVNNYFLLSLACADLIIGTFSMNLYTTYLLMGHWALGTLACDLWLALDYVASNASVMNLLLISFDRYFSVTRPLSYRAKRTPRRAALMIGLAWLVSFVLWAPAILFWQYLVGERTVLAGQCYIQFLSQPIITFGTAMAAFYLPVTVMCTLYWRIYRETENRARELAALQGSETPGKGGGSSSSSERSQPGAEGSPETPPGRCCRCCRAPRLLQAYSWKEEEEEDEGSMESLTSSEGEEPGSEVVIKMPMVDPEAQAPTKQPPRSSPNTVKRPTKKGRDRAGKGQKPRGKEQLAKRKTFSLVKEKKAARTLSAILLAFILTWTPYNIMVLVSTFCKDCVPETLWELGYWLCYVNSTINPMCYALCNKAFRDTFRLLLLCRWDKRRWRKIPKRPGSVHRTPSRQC
KiSS-1 receptor (Homo sapiens), sequence (Q969F8 whole entry, looked up): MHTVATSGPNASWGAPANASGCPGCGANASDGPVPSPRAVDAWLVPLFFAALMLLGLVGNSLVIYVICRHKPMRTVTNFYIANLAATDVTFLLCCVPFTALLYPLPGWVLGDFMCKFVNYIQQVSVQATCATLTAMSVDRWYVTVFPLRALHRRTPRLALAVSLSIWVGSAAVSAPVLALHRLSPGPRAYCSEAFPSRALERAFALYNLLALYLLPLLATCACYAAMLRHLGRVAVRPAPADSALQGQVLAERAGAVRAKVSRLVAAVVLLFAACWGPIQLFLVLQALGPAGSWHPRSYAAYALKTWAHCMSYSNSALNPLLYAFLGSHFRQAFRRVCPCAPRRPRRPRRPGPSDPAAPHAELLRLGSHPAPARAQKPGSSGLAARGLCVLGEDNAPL

`O=C1NC(=O)[C@@]2(CCOc3ccc(F)cc32)N1`: the Potency entry in assay [1], in assay [2], in assay [3], in assay [4], in [5] and in [6] was “inactive” throughout. Also, the Potency entry in [7], in [8], in assay [9], in assay [10], in [11] and in [13] was “inactive” each time. The Potency entry in [14], in assay [15], in assay [16] and in assay [17] was “inactive” each time. For the same molecule, the results for the Potency in [12] and in [18] were 3010 nM (active) and 110 nM (active), respectively.

For `Cc1ccc2n[nH]nc2c1`, the Potency entry in assay [1], in assay [2], in assay [3], in [4], in assay [5] and in assay [6] was “inactive” each time. Moreover, the Potency entry in [7], in assay [8], in assay [9], in [10], in assay [11] and in assay [13] was “inactive” in each case. The Potency result in assay [14], in assay [15], in assay [17], in [19], in [18] and in [20] was “inactive” in each case.

In the case of `COc1ccc2cc(C=O)ccc2c1`, the Potency entry in assay [1], in [2], in assay [3], in [4], in assay [5] and in assay [6] was “inactive” each time. Moreover, the Potency result in [7], in [8], in assay [9], in assay [10], in assay [11] and in [12] was “inactive” throughout. In addition, the Potency entry in [13], in [14], in assay [15], in [16], in assay [17] and in assay [19] was “inactive” each time. Besides, the Potency entry in [20] is “inactive”.

With `COc1cc(N)c(Cl)cc1C(=O)NC1CCN(Cc2ccccc2)CC1`, the Potency entry in assay [1], in assay [2], in assay [3], in [4], in [5] and in [6] was “inactive” throughout. The Potency entry in assay [7], in assay [8], in [9], in [10], in [11] and in [12] was “inactive” each time. Moreover, the Potency result in assay [13], in assay [14], in [15], in assay [16], in assay [17] and in [18] was “inactive” in each case. Further, the Potency in assay [20] is 29.8 nM (active).

For `CC(C=O)c1ccccc1` (stereo unspecified), the Potency entry in assay [1], in assay [2], in [3], in assay [4], in assay [5] and in assay [6] was “inactive” in each case. Further, the Potency entry in [7], in assay [8], in [9], in [10], in [11] and in [13] was “inactive” each time. The Potency result in assay [14], in assay [16], in assay [17], in [19], in [18] and in assay [20] was “inactive” each time.

For `COc1cccc(Br)c1`, the Potency result in [1], in [2], in [3], in assay [4], in assay [5] and in assay [6] was “inactive” each time. Besides, the Potency result in [7], in assay [8], in assay [9], in assay [10], in assay [11] and in assay [12] was “inactive” each time. In addition, the Potency result in assay [13], in assay [14], in assay [15], in assay [16], in [17] and in [19] was “inactive” in each case. The Potency entry in assay [18] was “inactive”.

Consider `CC(Cl)COP(=O)(OCC(C)Cl)OCC(C)Cl` (stereo unspecified), for which the Potency result in assay [1], in assay [2], in assay [3], in assay [4], in assay [5] and in assay [6] was “inactive” throughout. The Potency result in [7], in [8], in [9], in [10], in [11] and in assay [12] was “inactive” each time. Also, the Potency result in assay [13], in [14], in assay [15], in [16], in assay [17] and in [19] was “inactive” throughout. Further, the Potency entry in assay [18] and in assay [20] was “inactive” throughout.
